# From PubChem BioAssay
# BAZ2B block: inhibitors of human BAZ2B bromodomain. Q9UIF8. AlphaScreen BAZ2B-H3K14Ac peptide displacement. Potency, µM (series often up to 114 µM), most hits filed as inhibitors. 4.4% of 360,000 active. AID 504333; note: nearly all actives have a fitted effect of over 60% in size
#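 Protein-peptide AlphaScreen: BAZ2B 50 nM, b-H3K14Ac 50 nM, 1x PBS pH 7.4 + 0.01% Tween-20. Preincubation 30 min RT; cpd 30 min RT (top 110 uM); beads 20 min RT, light-protected.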
# G9a inh: G9a (human) methyltransferase inhibition. G9a H3K9 monomethylation, AlphaScreen, 2 h. 8.8% of 350,000 active. Q96KQ7. Potency, µM (top dose mostly 102 µM), actives largely listed as inhibitors. AID 504332; note: nearly all actives have a fitted effect of over 75% in size
# Target sequence (Q96KQ7 913-1193 limits assumed): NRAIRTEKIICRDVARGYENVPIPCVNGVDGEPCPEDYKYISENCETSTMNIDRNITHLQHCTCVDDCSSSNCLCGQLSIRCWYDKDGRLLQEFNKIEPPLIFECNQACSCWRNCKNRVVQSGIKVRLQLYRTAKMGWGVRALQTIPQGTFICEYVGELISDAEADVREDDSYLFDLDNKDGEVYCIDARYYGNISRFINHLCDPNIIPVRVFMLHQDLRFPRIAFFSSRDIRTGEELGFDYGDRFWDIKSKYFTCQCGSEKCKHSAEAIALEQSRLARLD
#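 Chemiluminescent proximity detection of H3K9 monomethylation, read after 10 min bead incubation in the dark. Reaction: 20 nM G9a, 500 nM biotin-H3K9 peptide, 20 uM SAM cofactor, 2 h, room temperature, following 15 min enzyme-compound preincubation.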
# GLS inhibitor: inhibitors of human glutaminase (GLS) | Potency, µM (highest dose often 45.5 µM), most hits filed as inhibitors | AID 624170 | GLS enzymatic activity, qHTS titration | 0.21% of 410,000 active
#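 Coupled fluorescence readout: glutamate oxidase/HRP/Amplex Red detect glutamate formed by hKGA from L-glutamine (1 mM solution added). Buffer 45 mM KH2PO4 pH 8.2, 0.02% Tween-20; reads at t0 and 30 min RT.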
# JMJD2A Tudor: inhibitors of human JMJD2A Tudor domain; O75164; AlphaScreen JMJD2A-Tudor / H3K4me3 peptide binding; Potency, µM (series often up to 114 µM), most hits filed as inhibitors; 4.4% of 390,000 active; AID 504339; note: nearly all actives have a fitted effect of over 50% in size
# HP1b binding inh: blocks HP1-beta chromodomain binding to methylated histone tails. 0.56% of 390,000 active. Potency, µM (doses to about 114 µM), actives largely listed as inhibitors. AlphaScreen HP1-beta / biotin-H3K9me3 peptide binding. P83916; note: nearly all actives have a fitted effect of over 70% in size
# Target sequence (P83916 whole entry, looked up): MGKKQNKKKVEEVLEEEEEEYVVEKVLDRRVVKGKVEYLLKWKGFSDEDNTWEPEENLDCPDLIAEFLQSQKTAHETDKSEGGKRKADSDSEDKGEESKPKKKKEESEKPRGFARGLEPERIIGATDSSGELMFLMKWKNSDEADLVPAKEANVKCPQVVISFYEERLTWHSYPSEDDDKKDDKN
#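 HP1-beta protein (50 nM final) preincubated 30 min at room temperature with biotinylated H3(1-18)K9me3 peptide (50 nM) in PBS pH 7.4, 0.01% Tween-20, then compound added for 30 min. AlphaScreen streptavidin donor/nickel chelate acceptor beads (10 ug/mL final), 30 min dark, luminescence read.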
# Hits are given with their value; . = inactive; ? = inconclusive; / = not tested or not shown; ! = not active in a repeat; [ ] = another dose, or the depositor's remark. Sampled rows, rich in hits. Any-hit rate of the full collection: about 10%. Calls come from the whole dose curve; as a rule, active = well fitted curve in the direction sought with a large enough effect; inconclusive = small, poorly fitted or top-dose-only effect, or another doubt; inactive = no such curve, though single readings can be large; an effect the other way counts as inactive or inconclusive.
SMILES,BAZ2B block,G9a inh,GLS inhibitor,JMJD2A Tudor,HP1b binding inh
O=C(c1ccco1)N1CCc2[nH]nc(-c3ccccc3)c2C1,.,79.4µM,.,.,.
CO/N=C\Cc1oc(=O)c(NC(=O)c2ccccc2)cc1C(=O)OC,.,31.6µM,.,.[11.4 µM],.
CN1CCN(C(=S)NC(=O)c2ccc(Br)cc2)CC1,.,39.8µM,.,.,.
N#Cc1c2c(c(-n3cnc4ccccc43)n3c1nc1ccccc13)CCC2,.,.[0.501 µM],.,.,.
COC(=O)c1ccc(NC(=O)CC2C(=O)N(c3cccc(C)c3)C(=O)N2C2CCCC2)cc1 (configuration not stated),.,7.1µM,.,.,.
O=C(CCc1ccccc1)Nc1ccc(NS(=O)(=O)c2ccccc2)cc1,.,.,.,.,.
COCCN(C(=S)Nc1cccc(C)c1C)C(C)c1ccco1 (configuration not stated),.,.,.,.,.
Cn1c(=O)n(Cc2ccccc2)c(=O)c2c1nc1n2CCCN1CCc1ccccc1,?,50µM,.,?,?
COc1cccc(CNC(=O)CSc2ncc(S(=O)(=O)c3ccc(Br)cc3)c(=O)[nH]2)c1,.,.,.,.,.
COc1cccc(/C=C/C(=O)c2c(O)cc(C)oc2=O)c1O,?,?,.,.,.
COc1ccc(-c2nc(CS(=O)(=O)CC(=O)Nc3ccc(Cl)cc3)c(C)o2)cc1,.,.,.,.,.
Cc1cn([C@H]2C[C@H](O)[C@@H](/C=C/C(=O)NCCc3cccs3)O2)c(=O)[nH]c1=O,/,/,.,/,/
CCOC(=O)C1=CN(Cc2ccccc2)CCC1=O,/,/,.,.,.
COC(=O)/C=C/S(=O)(=O)c1ccc(NC(C)=O)cc1,/,8.9µM,/,.,.
CN(Cc1cn(-c2ccccc2)nc1-c1cc2ccccc2o1)C(=O)CCC(=O)O,.,.,.,32µM,.
O=C(CCn1c(=O)oc2ccccc21)NCCCN1CCN(c2ccc(F)cc2)CC1,?,2.51µM,/,.,.
O=C(CSc1ccc(-c2cccs2)nn1)Nc1cccc(F)c1,.,17.8µM,.,.,.
O=c1c2c([nH]c3ccccc13)CCCC2,.,.,.,.,.
CC(C)Sc1nc2sccc2c(=O)n1-c1ccccc1,.,40µM,.,.,.
CN1C(=O)c2oc3ccccc3c(=O)c2C1c1cccnc1 (configuration not stated),/,/,.,.,.
S=c1[nH]cc(-c2ccccc2)[nH]1,.,.,.,25µM,.
C#CCOCCOCCOCCNc1nc(N2CCN(C(=O)[C@H](CCCCN)n3cc(CN)nn3)CC2)nc(N2CCN(C(=O)[C@H](CCC(=O)O)n3cc([C@@H](N)[C@H](C)CC)nn3)CC2)n1,/,/,.,56µM,.
COc1ccc(S(=O)(=O)N2CCN(S(=O)(=O)c3c(F)cccc3F)CC2)cc1,.,.[12.7 µM],/,.,/
CCN(c1ccccc1)S(=O)(=O)c1ccc(N2CCN(c3ccc(O)cc3)CC2)nc1,/,/,?,22µM,50µM
CC1CCN(CCCCOc2ccccc2-c2ccccc2)CC1,79µM,13µM,.,4.5µM,?
SMILES,BAZ2B block,G9a inh,GLS inhibitor,JMJD2A Tudor,HP1b binding inh
Nc1nc(NCc2ccco2)nc(NC2CCCCC2)c1[N+](=O)[O-],.,.,.,.,.
O=C1C(Cl)=C(NCCCN2CCOCC2)C(=O)N1CCc1ccccc1,.,.,.,.,.
N#Cc1ccc(N2C(=O)[C@@H]3C(C(=O)c4cnccn4)=NN[C@@H]3C2=O)cc1,56µM,/,.,16µM,.
COc1ccc(S(=O)(=O)N(C)C2CCS(=O)(=O)C2)cc1OC (configuration not stated),.,.[12.7 µM],.,.,.
CC(C)(C)c1cc(Cl)ccc1OCCn1ccnc1,40µM,/,.,5µM,?
CC(=O)c1ccc(-c2ccc(C(=O)NC3CCCCCC3)o2)cc1,.,50µM,.,.,.
CCC(=O)c1ccc(Oc2ccc(C(=O)c3ccc(C)cc3)cc2[N+](=O)[O-])cc1,.,.,.,.,.
COc1cc(-c2ccccc2)[nH]c(=S)n1,?,.[2.33 µM],.,.,.
COc1ccc(-c2nc3n(n2)C(=O)CC(c2ccco2)S3)cc1 (configuration not stated),?,2.2µM,.,32µM,.
CC(C)(C)C1CCC(=NNC(=S)NCc2ccccc2)CC1 (configuration not stated),?,8.9µM,.,?,.
O=C1Nc2ccccc2C1Cc1ccc(OC(F)(F)F)cc1 (configuration not stated),.,.,.,.,.
C=C1C(=O)[C@]23[C@H](O)[C@H]1CC[C@H]2[C@@]12COC3(O)[C@H](O)[C@@H]1C(C)(C)CC[C@@H]2O,/,7.1µM,/,/,/
Cc1scc(-c2n[nH]c(=S)n2Cc2ccccc2)c1C,.,1.58µM,.,.,.
Cc1ccc(C(=O)OCC(=O)NNC(=O)c2cccs2)c(O)c1,.,.,.,.,.
C/C(=N\NC(=O)C1=NNC(=O)C1C)c1cccs1 (configuration not stated),?,45µM,.,.[11.4 µM],.
O=S(=O)(CCSc1nc2ccccc2s1)c1nc2ccccc2s1,.,7.1µM,.,?,.
COc1cccc(CNc2ccc3[nH]c(=O)[nH]c3c2)c1OCc1ccc(F)cc1,45µM,?,.,40µM,?
CCn1c(CC2C(=O)Nc3ccccc32)nc2ccccc2c1=O (configuration not stated),.,.,.,.,.
Cc1ccc(-n2c(=S)sc3c(=O)n(-c4ccc(F)cc4)c(SCC(=O)O)nc32)cc1C,.,.,.,.,.
Cn1c(=O)n(CCOc2ccc(Cl)cc2Cl)c2ccccc21,.,?,.,.,.
Cc1noc(NS(=O)(=O)c2ccc(NC(=O)c3cc(S(=O)(=O)Nc4ccc(F)cc4)ccc3Cl)cc2)c1C,/,/,.,.,.
CCc1cccc(CC)c1N1C(=O)COCC1=O,/,/,.,/,/
CCOc1cc(/C=N/NC(=O)CN2CCCCC2)ccc1OCc1ccc(Cl)cc1,50.1µM,.,.,?,.
C#CCOCCOCCOCCNc1nc(N2CCN(C(=O)[C@H](CCC(=O)O)n3cc(C(N)[C@H](C)CC)nn3)CC2)nc(N2CCN(C(=O)[C@H](CCC(=O)O)n3cc(C(N)[C@H](C)CC)nn3)CC2)n1 (some centres not stated),79µM,.[12.7 µM],.,?,.
CCN1CCN(CCOc2cccc(Cl)c2Cl)CC1,18µM,/,.,4µM,?
CC(=O)Nc1nnc(SCc2cc(=O)c3cccc(C)c3[nH]2)s1,.,.,.,.,.
c1ccc2cc(-c3cc4ccccn4c3)ccc2c1,?,35.5µM,.,?,.
COCCn1c(=S)[nH]c2cc(C(=O)N3CCC(C(N)=O)(N4CCCCC4)CC3)ccc2c1=O,.,35µM,.,?,.
CCOc1ccc(CSc2nc(C)cc(COC)c2C#N)cc1OCC,.,.[12.7 µM],.,.,.
